Data reported in publication PMC4336329 (PLoS ONE, 2015).
The campaign covered roughly 310,000 compounds. About 14,000 (4.5%) showed an effect of 50% or more. The effect is printed as a negative number. Many of the other results were omitted from the sample, so strong results are more common in it than they were.

These molecules were tested against human ether-à-go-go-related gene (hERG) potassium channel (human, UniProt Q12809) (assay: primary screen, population patch clamp on CHO cells stably expressing hERG; higher = less effect of the substance).
human ether-à-go-go-related gene (hERG) potassium channel, sequence (Q12809 whole entry, looked up): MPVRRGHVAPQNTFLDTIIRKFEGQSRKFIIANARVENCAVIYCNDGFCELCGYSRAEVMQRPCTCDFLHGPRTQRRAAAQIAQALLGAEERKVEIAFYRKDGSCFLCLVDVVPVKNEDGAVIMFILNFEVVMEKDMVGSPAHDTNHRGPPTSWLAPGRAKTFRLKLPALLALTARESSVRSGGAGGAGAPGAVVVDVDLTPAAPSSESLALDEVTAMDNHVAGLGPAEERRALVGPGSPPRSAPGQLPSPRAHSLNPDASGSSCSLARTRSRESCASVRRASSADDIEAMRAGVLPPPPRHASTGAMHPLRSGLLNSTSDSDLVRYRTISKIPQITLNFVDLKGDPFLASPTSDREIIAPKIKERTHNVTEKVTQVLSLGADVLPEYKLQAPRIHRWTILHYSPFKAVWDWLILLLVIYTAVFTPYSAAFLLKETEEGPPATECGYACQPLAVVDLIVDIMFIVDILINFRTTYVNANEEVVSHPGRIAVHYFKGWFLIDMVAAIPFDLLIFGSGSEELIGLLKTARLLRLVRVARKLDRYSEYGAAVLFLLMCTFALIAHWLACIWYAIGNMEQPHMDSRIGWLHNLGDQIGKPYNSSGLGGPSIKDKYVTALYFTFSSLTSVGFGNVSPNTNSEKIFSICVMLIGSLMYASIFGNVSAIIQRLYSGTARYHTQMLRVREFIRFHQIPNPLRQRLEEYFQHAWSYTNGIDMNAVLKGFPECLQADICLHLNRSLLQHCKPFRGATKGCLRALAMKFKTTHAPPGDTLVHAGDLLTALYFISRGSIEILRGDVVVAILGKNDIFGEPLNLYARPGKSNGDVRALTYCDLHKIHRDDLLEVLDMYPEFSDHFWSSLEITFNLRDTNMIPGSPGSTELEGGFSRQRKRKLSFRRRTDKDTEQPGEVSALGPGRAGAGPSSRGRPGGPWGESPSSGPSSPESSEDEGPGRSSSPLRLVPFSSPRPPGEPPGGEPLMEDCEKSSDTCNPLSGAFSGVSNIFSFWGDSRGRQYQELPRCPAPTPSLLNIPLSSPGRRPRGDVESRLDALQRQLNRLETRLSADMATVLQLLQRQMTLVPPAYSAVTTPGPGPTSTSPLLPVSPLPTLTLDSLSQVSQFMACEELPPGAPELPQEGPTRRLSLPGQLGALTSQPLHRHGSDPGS
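Further: peak tail current of the secondary pulse compared with the same well before compound.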

Compound	hERG current change (%, negative = inhibition) at 10uM [%]
CCc1ccc(NC(=O)CSC2=C(C#N)C(c3ccco3)C3=C(CCCC3=O)N2)cc1 (centres unmarked)	-1.71
CN1CCN(NC(=O)c2ccc(Cl)c([N+](=O)[O-])c2)CC1	8.74
CCCC/C=C1\CCc2c([nH]c3ccccc23)C1=O	10.1
Cc1ccc(CC(=O)N(C)CC(=O)N(CC(C)C)c2c(N)n(CC(C)C)c(=O)[nH]c2=O)cc1C	-2.54
O=C(NC1Cc2ccccc2C1)c1cc(COc2ccc(F)cc2Cl)on1	13.3
CCOC(=O)N1CCN(C(=S)NC(=O)c2cc(Br)ccc2Cl)CC1	3.59
Cc1cccc(CN2CCC(C(=O)Nc3cccc(-c4cscn4)c3)CC2)n1	-48.2
Cc1ccc2c(c1)nnc1nnc(SCC(=O)O)n12	3.45
CCN=C(NCC)SC1CC(=O)N(c2ccc(OC)cc2)C1=O (centres unmarked)	0.718
CC1(C)Cc2nc(-c3ccccc3)nc(SCC(O)CO)c2CO1 (centres unmarked)	-15.8
CC(C)Cn1c(N)c(C(=O)COC(=O)c2cccc(Cl)c2)c(=O)n(C)c1=O	-6.08
CC(C)NC(=S)NNC(=O)C12CC3CC(CC(C3)C1)C2	-8.78
COc1ccc(CCNC(=O)C23CN(Cc4ccccc4)CC2C(c2cccc([N+](=O)[O-])c2)=NO3)cc1 (centres unmarked)	-7.39
Fc1ccc(CN2CC[C@H]3C=CCc4cccc(c43)C2)cc1	-30.2
O=C(c1ccc2c(c1)OCO2)C1CCCN(Cc2ccccc2OC(F)F)C1 (centres unmarked)	-58.8
Cc1ccc([C@@H]2C[C@H]3CN(Cc4cccc(Cl)c4)C(=O)[C@]34CCCN24)o1	-34.3
CCCCN(C)C(=O)CSc1nc(NCc2ccc(OC)cc2)c2ccccc2n1	-71
CCOC(=O)N1CCC(NC(=O)c2cn(-c3ccc(OC)cc3)c(=O)c3ccccc23)CC1	-6.75
CCOC(=O)CNC(=S)N(CCCN1CCCC1)Cc1cccs1	-53.6
COc1ccc(C(=O)NNC(=O)CN(C)S(=O)(=O)c2ccc(Cl)cc2)c(OC)c1OC	-49.7
Cc1nn(-c2ccccc2)c(N)c1Sc1ccccc1[N+](=O)[O-]	-26.7

Compound	hERG current change (%, negative = inhibition) at 10uM [%]
O=C(NC(Cc1c[nH]c2ccccc12)c1nnc2n1CCCCC2)c1ccccc1 (centres unmarked)	18.7
CSc1cccc(CN2CCC(CO)(Cc3ccccc3)CC2)c1	-44.8
Cc1ccc(S(=O)(=O)CC(=O)N2CCN(c3cccc(C(F)(F)F)c3)CC2)cc1	-50.4
OC1CN=C2CCCc3c2n(c2ccc(Cl)cc32)C1 (centres unmarked)	-72.3
COc1ccc(NC(=O)N2CCC(n3cnc4ccccc43)CC2)cc1	-28.5
CC(C)NC(=O)[C@@H]1CSC2c3ccccc3C(=O)N21 (some centres unmarked)	12.7
COc1ccc(CC(=O)Nc2ccc(-c3noc(COc4ccccc4C)n3)cc2)cc1	2.1
O=C(NCc1nc2ccccc2[nH]1)C1=C[C@H](c2ccccc2)C[C@H](OCCCCO)O1	-36.3
COc1ccc(/C=N\Nc2ncc(F)c(N3CCOCC3)n2)cc1OC	-31.1
Cc1ccc(NS(=O)(=O)c2ccc(-n3cccn3)cc2)c(C)c1	22.8
O=C(Cn1ncc2c1-c1ccccc1OC2)N1CCN(Cc2ccc3c(c2)OCO3)CC1	-61.3
O=C(c1ccccc1C(=O)N1CCN(c2ccccc2)CC1)N1CCN(c2ccccc2)CC1	-29.7
O=C(CSc1nc2ccccc2c(=O)n1CCCN1CCOCC1)NC12CC3CC(CC(C3)C1)C2	-67.8
CCOc1ccc(C2c3[nH]c4ccccc4c3C[C@H]3C(=O)N(C4CCN(Cc5ccccc5)CC4)CC(=O)N23)cc1OC (some centres unmarked)	-5.25
C=CCn1c(SCC(=O)Nc2ccc(OC)cc2)nnc1-c1cnccn1	-23.1
O=C1C(Cl)=C(Nc2ccccc2O)C(=O)N1c1ccccc1	0.891
O=c1[nH]c2ccc(Cl)cc2c(-c2ccccc2)c1N1CCN(c2ccccn2)CC1	6.61
CN(C)S(=O)(=O)c1cc(NC2CC(=O)N(c3ccc(F)cc3)C2=O)ccc1Cl (centres unmarked)	-51.1
COc1cc(/C=N/O)ccc1Oc1ccc([N+](=O)[O-])cc1[N+](=O)[O-]	-45.9
CC(=O)Nc1ccccc1-c1nn[nH]n1	0.73
COCCNC(=O)c1c(NC(=O)c2ccco2)n(Cc2ccccc2)c2nc3ccccc3nc12	-16.9

Compound	hERG current change (%, negative = inhibition) at 10uM [%]
COc1cc(-c2ccc(NC(=O)NC3CC3)c(OC)c2)ccc1NC(=O)NC1CC1	27.9
O=C(CN1CCCC1)Nc1ccccc1C(=O)c1ccccc1	-2.59
Oc1c(Cl)cc(Cl)cc1/C=N/c1nccs1	-11.8
COc1ccccc1N1CCN(CCCOc2ccc(F)cc2)CC1	-71.8
N#Cc1nc(-c2ccccc2)oc1N1CCN(C(=O)c2ccco2)CC1	-75.7
COc1ccc(CCNC(=O)C2CC2)cc1	0.64
Brc1cccc(OCCCCn2cncn2)c1	11.2
COCC(C)NC(=O)CSc1ncnc2sc(-c3ccccc3)cc12 (centres unmarked)	-10.1
CCCC(=O)N(Cc1cc(=O)[nH]c2ccccc12)c1ccc(C)cc1	-3.22
Cc1oc(-c2ccccc2)nc1CS(=O)CC(=O)NC1CCCCCC1 (centres unmarked)	-11.5
CC(NCCc1ccc(O)cc1)C(O)c1ccc(O)cc1.Cl (centres unmarked)	5.08
Cc1cccn2c(=O)c3cc(C#N)c(=NC(=O)c4ccco4)n(Cc4ccco4)c3nc12	-55.4
O=C(CCN1C(=O)COc2ccccc21)N1CCN(c2ccccn2)CC1	-69.3
COc1ccc(/C(C)=N/NC(=O)CCC(=O)Nc2ccc(Cl)cc2Cl)c(OC)c1	-3.74
CCC(=O)NNC(=S)NC(=O)c1ccc(C)cc1	22.4
N#Cc1ccsc1NC(=O)C1CCN(C(=O)c2ccc(F)cc2)CC1	-45.7
CCNc1nc(C(=O)O)nc(N2CCOCC2)n1	10.7
CCn1c(SCC(=O)N2CCN(c3cccc(Cl)c3)CC2)nc2ccccc2c1=O	-39.1
COc1ccccc1N1CCN(Cc2ccc(F)cc2)CC1	-14.7
COc1ccccc1N(CC(O)COc1c(C)cc(C)cc1C)S(=O)(=O)c1ccccc1 (centres unmarked)	-0.161
Cc1ccccc1NC(=O)Cn1nnc2sc3c(c2c1=O)CC(C)(C)OC3	-35.2

Compound	hERG current change (%, negative = inhibition) at 10uM [%]
O=C(NCc1cccc(Br)c1)C1CC2Cn3c(nc4ccccc43)C2N1Cc1ccccc1 (centres unmarked)	-74.2
Cn1c(CCN2CCOCC2)nc2cc(NC(=O)COc3ccccc3)ccc21	-15.1
O=C(Cn1c(=O)oc2ccccc21)N1CCCC1	14.4
Cc1ccc(OCCn2cccc2/C=C2/C(=O)NC(=O)N(Cc3ccco3)C2=O)cc1	-0.631
CC(=O)NS(=O)(=O)c1ccc(NC(=O)c2ccc(S(=O)(=O)N3CCCC3)cc2)cc1	-0.257
CCOC(=O)N1CCN(C(=O)C2CCN(c3nnc(-n4cccc4)s3)CC2)CC1	-57.1
NC(=S)N/N=C1/CCSc2ccc3ccccc3c21	-23.4
CC1(C2CC2)NC(=O)N(CC(=O)Nc2ccc(Cl)c([N+](=O)[O-])c2)C1=O (centres unmarked)	-1.15
CN(C)C1=NCCN1CCCC1CCCC1	-51
CN(C)CCCN(C(=O)c1ccc(S(=O)(=O)N(C)C2CCCCC2)cc1)c1nc2ccc(Br)cc2s1.Cl	2.39
COC(=O)C1C(O)=C(C(C)=N)C(=O)CC1(C)C (centres unmarked)	22.9
CCOC(=O)N1CCN(C(=O)COc2cccc3c2CCN(Cc2ccc(F)cc2)C3=O)CC1	-61
N#C/C(=C/c1ccccc1[N+](=O)[O-])c1nc(C2CC2)cs1	-12.3
CCOc1ccc2ncc(S(=O)(=O)c3ccccc3)c(N3CCC4(CC3)OCCO4)c2c1	-42.4
CC(C(=O)N(C)CC(=O)Nc1ccccc1C(F)(F)F)N1C(=O)c2ccccc2C1=O (centres unmarked)	-10.7
O=C(/C(C=Nc1cccc(C(F)(F)F)c1)=C(/O)c1ccco1)C(F)(F)F	-29.8
CCN(CC)c1ccc(C2C(C(=O)OCCOC(C)C)=C(C)NC3=C2C(=O)CCC3)cc1 (centres unmarked)	-12.3
CCOC(=O)CCCNC(=O)CCNC(=O)c1ccc(OCC(C)C)cc1	3.61
COCCNCCCCSc1ccc(Cl)cc1	-50.8
Cc1ccc2c(CC(=O)OCc3nc(N)nc(Nc4ccccc4C)n3)coc2c1	5.79
